Records with an inconclusive call do not appear. Calls of active or inactive are those of the source. Calls follow the shape of the dose curve; as a rule, active = well fitted curve in the direction sought with a large enough effect; inconclusive = small, poorly fitted or top-dose-only effect, or another doubt; inactive = no such curve, though single readings can be large; an effect the other way counts as inactive or inconclusive.
Assays:
[1] = target: Ubiquitin carboxyl-terminal hydrolase 1 (Homo sapiens) (UniProt O94782); assay: Inhibitors of USP1/UAF1: Pilot qHTS (AID 504865); conditions: purified USP1/UAF1, Ub-rhodamine cleavage fluorescence; series mostly up to 114 µM; also: nearly all actives have a fitted effect of over 35% in size; also: potency is read from the fitted curve at half-maximal effect
Chain of Ubiquitin carboxyl-terminal hydrolase 1 (Homo sapiens) (O94782 whole entry, looked up): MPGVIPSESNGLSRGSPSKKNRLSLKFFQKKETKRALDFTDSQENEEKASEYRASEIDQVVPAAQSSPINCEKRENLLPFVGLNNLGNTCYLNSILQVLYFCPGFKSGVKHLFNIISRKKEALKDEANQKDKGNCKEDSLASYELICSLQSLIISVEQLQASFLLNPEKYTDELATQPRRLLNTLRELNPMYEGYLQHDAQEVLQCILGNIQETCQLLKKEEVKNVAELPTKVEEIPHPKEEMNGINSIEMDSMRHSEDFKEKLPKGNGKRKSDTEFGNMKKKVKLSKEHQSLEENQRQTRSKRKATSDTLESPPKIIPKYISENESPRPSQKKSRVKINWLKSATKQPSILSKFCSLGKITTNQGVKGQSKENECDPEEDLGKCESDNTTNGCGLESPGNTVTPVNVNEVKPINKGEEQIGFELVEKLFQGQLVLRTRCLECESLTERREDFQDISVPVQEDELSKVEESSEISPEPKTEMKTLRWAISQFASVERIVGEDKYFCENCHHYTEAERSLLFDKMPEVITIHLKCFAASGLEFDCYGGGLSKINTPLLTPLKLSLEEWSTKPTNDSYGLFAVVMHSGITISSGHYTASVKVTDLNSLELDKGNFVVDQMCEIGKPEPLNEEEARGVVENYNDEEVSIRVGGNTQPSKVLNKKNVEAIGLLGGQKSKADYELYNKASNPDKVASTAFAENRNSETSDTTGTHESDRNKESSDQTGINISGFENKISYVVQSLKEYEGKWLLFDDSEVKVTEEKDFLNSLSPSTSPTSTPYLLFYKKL
Summary of the method: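 1nM USP1/UAF1 + cpd, 15 min RT; start w/ Ub-Rho 150nM final; kinetic FL 480/540 nm, 6 reads q60 s. Buffer 50mM HEPES pH 7.8, 0.5mM EDTA, 1mM TCEP, 0.01% Tween-20, 0.1 mg/ml BSA.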

[2] = S16 Schwann cell viability assay (CellTiter-Glo assay) (AID 624031); conditions: S16 rat Schwann cells viability, 24 h; series mostly up to 57.5 µM;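 also: cellular ATP luminescence as a viability measure; nearly all actives have a fitted effect of over 70% in size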
Summary of the method: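 Untransfected S16 rat Schwann cells; compound 24 h, 37 °C/5% CO2; CellTiter-Glo ATP luminescence. % activity vs no-cell wells and DMSO controls (0%); concentration-effect curves classed by r2, response magnitude, activity.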

[3] = S16 Schwann cell PMP22 intronic element firefly luciferase assay (AID 624032); conditions: S16 rat Schwann cells, PMP22 element FLuc, 24 h; series mostly up to 57.5 µM; also: nearly all actives have a fitted effect of over 30% in size; also: potency is read from the fitted curve at half-maximal effect
Summary of the method: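 Luciferase reporter of PMP22 intronic-element expression in stably transfected S16 rat Schwann cells, read by ONE-Glo luminescence after 24 h compound exposure at 37 C. Activity scaled between DMSO (0%) and positive-control PTC124; concentration-effect curves quality-classified.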

3D7 = assay: qHTS profiling for inhibitors of Plasmodium falciparum proliferation (AID 504749); also: nearly all actives have a fitted effect of over 60% in size; also: potency is read from the fitted curve at half-maximal effect; conditions: P. falciparum in erythrocytes, SYBR Green DNA, 72 h; series mostly up to 28.7 µM
Summary of the method: (§1)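 In a 72 h erythrocytic culture (37 C, humidified, 5% CO2) at 2.5% hematocrit and 0.3% starting parasitemia, compounds were tested; SYBR Green I in detergent lysis buffer stained parasite DNA overnight.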

7G8 = assay: as above; conditions: P. falciparum in erythrocytes, SYBR Green DNA, 72 h; series mostly up to 28.7 µM
Summary of the method: as §1

ATS95 = assay: as above; conditions: P. falciparum in erythrocytes, SYBR Green DNA, 72 h; series mostly up to 28.7 µM
Summary of the method: as §1

C2A = assay: as above; conditions: P. falciparum in erythrocytes, SYBR Green DNA, 72 h; series mostly up to 28.7 µM
Summary of the method: as §1

CP247 = assay: as above; conditions: P. falciparum in erythrocytes, SYBR Green DNA, 72 h; series mostly up to 28.7 µM
Summary of the method: as §1

CP256 = assay: as above; conditions: P. falciparum in erythrocytes, SYBR Green DNA, 72 h; series mostly up to 28.7 µM
Summary of the method: as §1

CP291 = assay: as above; conditions: P. falciparum in erythrocytes, SYBR Green DNA, 72 h; series mostly up to 28.7 µM
Summary of the method: as §1

DIV17 = assay: as above; conditions: P. falciparum in erythrocytes, SYBR Green DNA, 72 h; series mostly up to 28.7 µM
Summary of the method: as §1

DIV30 = assay: as above; conditions: P. falciparum in erythrocytes, SYBR Green DNA, 72 h; series mostly up to 28.7 µM
Summary of the method: as §1

GB4 = assay: as above; conditions: P. falciparum in erythrocytes, SYBR Green DNA, 72 h; series mostly up to 28.7 µM
Summary of the method: as §1

P93_24 = assay: as above; conditions: P. falciparum in erythrocytes, SYBR Green DNA, 72 h; series mostly up to 28.7 µM
Summary of the method: as §1

P94_40 = assay: as above; conditions: P. falciparum in erythrocytes, SYBR Green DNA, 72 h; series mostly up to 28.7 µM
Summary of the method: as §1

PAD = assay: as above; conditions: P. falciparum in erythrocytes, SYBR Green DNA, 72 h; series mostly up to 28.7 µM
Summary of the method: as §1

PC15 = assay: as above; conditions: P. falciparum in erythrocytes, SYBR Green DNA, 72 h; series mostly up to 28.7 µM
Summary of the method: as §1

TAB109 = assay: as above; conditions: P. falciparum in erythrocytes, SYBR Green DNA, 72 h; series mostly up to 28.7 µM
Summary of the method: as §1

TAB165 = assay: as above; conditions: P. falciparum in erythrocytes, SYBR Green DNA, 72 h; series mostly up to 28.7 µM
Summary of the method: as §1

W2 = assay: as above; conditions: P. falciparum in erythrocytes, SYBR Green DNA, 72 h; series mostly up to 28.7 µM
Summary of the method: as §1

Measured: Potency

CC(c1ncncc1F)[C@](O)(Cn1cncn1)c1ccc(F)cc1F (stereo partly drawn)
inactive: all assays above

CC(=O)NC[C@@H]1CN(c2ccc(N3CCOCC3)c(F)c2)C(=O)O1
inactive: all assays above

O=c1[nH]c(=O)n(C2C[C@H](O)[C@@H](CO)O2)cc1C(F)(F)F (stereo partly drawn)
active: [3] 0.51 µM
inactive: all other assays above

COc1cc2c(cc1O)CCN[C@@]21CS[C@H]2c3c(OC(C)=O)c(C)c4c(c3C(COC1=O)N1C2C2c3c(cc(C)c(OC)c3O)CC([C@@H]1O)N2C)OCO4 (stereo partly drawn)
inactive: [2] | [3]
active: 3D7 0.0003 µM | 7G8 0.3 nM | ATS95 0.9 nM | C2A 2.8 nM | CP247 0.0011 µM | CP256 5.6 nM | CP291 0.4 nM | DIV30 1.5 nM | GB4 0.2 nM | P93_24 0.0009 µM | P94_40 0.9 nM | PC15 1.1 nM | TAB109 0.0009 µM | TAB165 0.001 µM | W2 0.4 nM

COC(=O)C1[C@@H](OC)C(OC(=O)COc2ccc(OC)cc2)C[C@@H]2CN3CCc4c([nH]c5cc(OC)ccc45)[C@H]3C[C@H]12 (stereo partly drawn)
active: 3D7 10 µM | 7G8 7940 nM | DIV17 6.75 µM | DIV30 8490 nM | P93_24 10 µM | PAD 11.2 µM | TAB165 12.6 µM | W2 8490 nM
inactive: [1] | [2]

COc1cccc2c1C(=O)c1c(O)c3c(c(O)c1C2=O)C[C@@](O)(C(=O)CO)C[C@@H]3OC1CC(N)C(O)C(C)O1 (stereo partly drawn)
active: [1] 50.1 µM | 3D7 1 µM | 7G8 316 nM | ATS95 2000 nM | C2A 2240 nM | CP247 2.24 µM | CP256 2240 nM | CP291 3380 nM | DIV17 1.69 µM | DIV30 4260 nM | GB4 1690 nM | P93_24 2 µM | P94_40 2000 nM | PAD 2.24 µM | PC15 2000 nM | TAB109 2 µM | TAB165 2.24 µM | W2 675 nM
inactive: [2] | [3]

Cc1ccc(/C=C2/C(=O)C3(C)CCC2C3(C)C)cc1 (stereo not drawn)
not listed: W2
inactive: all other assays above

Nc1nc2[nH]cc(CCc3ccc(C(=O)NC(CCC(=O)O)C(=O)O)cc3)c2c(=O)[nH]1 (stereo not drawn)
inactive: [2] | [3]
active: 3D7 8.91 µM | 7G8 3980 nM | C2A 316 nM | CP247 0.199 µM | CP256 224 nM | GB4 84.9 nM | PAD 0.224 µM | TAB109 11.2 µM | TAB165 7.94 µM | W2 75.7 nM

O=c1ccn(C2OC(COP(=O)(O)OC3C(CO)OC(n4ccc(=O)[nH]c4=O)C3O)C(O)C2O)c(=O)[nH]1 (stereo not drawn)
not listed: [2]
inactive: all other assays above

Cc1ccc(Nc2ncccc2C(=O)O)cc1C
inactive: all assays above

CCC(=O)OC1C(N(C)C)CC(C)O[C@H]1O[C@H]1[C@H](C)[C@@H](O[C@H]2CC(OC)[C@@H](O)C(C)O2)[C@H](C)C(=O)O[C@@H](CC)[C@](C)(O)[C@@H](O)[C@H](C)C(=O)[C@@H](C)C[C@]1(C)O (stereo partly drawn)
active: W2 6750 nM
inactive: [1] | [2] | [3] | 3D7 | 7G8 | ATS95 | CP291 | DIV30 | PAD | PC15

CO/N=C(/C(=O)N[C@H]1C(=O)N2C(C(=O)O)=C(COC(C)=O)CSC12)c1csc(N)n1 (stereo partly drawn)
active: [1] 39.8 µM

Nc1ncn(C2C[C@H](O)[C@@H](CO)O2)c(=O)n1 (stereo partly drawn)
not listed: [3]
inactive: all other assays above

C[C@]12CCC(=O)C=C1[C@@H]1C[C@H]1[C@H]1[C@@H]3[C@@H]4C[C@H]4[C@@]4(CCC(=O)O4)[C@@]3(C)CC[C@@H]12
not listed: [3] | 3D7 | 7G8 | DIV30 | PAD | W2
inactive: all other assays above

C=CC1CN2CCC1CC2[C@@H](O)c1ccnc2ccc(OC)cc12 (stereo partly drawn)
active: [3] 32.2 µM | 3D7 0.0794 µM | 7G8 50.1 nM | ATS95 251 nM | C2A 891 nM | CP247 1 µM | CP256 891 nM | CP291 478 nM | DIV17 0.135 µM | DIV30 338 nM | GB4 135 nM | P93_24 0.398 µM | P94_40 251 nM | PAD 0.251 µM | PC15 89.1 nM | TAB109 0.112 µM | TAB165 0.251 µM | W2 190 nM
inactive: [2]

CC(=O)N1CC(O)CC1C(=O)O (stereo not drawn)
inactive: all assays above

CNC1CCc2cc(OC)c(OC)c(OC)c2-c2ccc(OC)c(=O)cc21 (stereo not drawn)
not listed: [3] | 3D7 | 7G8 | CP247 | DIV17 | DIV30 | P93_24 | W2
inactive: all other assays above

C=C1C(n2cnc3c(=O)[nH]c(N)nc32)C[C@H](O)[C@H]1CO (stereo partly drawn)
active: 7G8 12600 nM
inactive: [1] | [2] | [3] | C2A | CP247 | DIV30 | P94_40 | PAD | TAB165

C[C@H](CN1c2ccccc2Sc2cccnc21)N(C)C
active: ATS95 11200 nM | CP247 3.98 µM | DIV17 4.78 µM | GB4 6750 nM | P93_24 8.91 µM | TAB109 7.08 µM | TAB165 11.2 µM | W2 1690 nM
inactive: [1] | [3]
